The text below walks through data of PubChem BioAssay AID652115 (Broad Institute, 2013).

Molecules are shown by their SMILES. “And” between values parts separate entries of the source, which are not always exact repeats. Equal values may be shown once. The campaign covered roughly 330,000 compounds. About 3,800 (1.2%) were called active. For the sample, actives were picked, then their nearest neighbours and some compounds at random. A number with no mark means an inactive call. No stated cut-off is given here; in the data, active means inhibition above about 15%; inconclusive means no clear call, values can overlap the other calls; inactive means below that.

In the experiment the target is NAD-dependent protein deacylase sirtuin-5, mitochondrial (Homo sapiens) (UniProt Q9NXA8). The experiment can be described thus: SIRT5 desuccinylase inhibitors, primary screen, biochemical, fluorescence imaging, single point, set 5 (AID 652115). Conditions: Purified SirT5, succinyl-peptide AMC, trypsin-coupled fluorescence; at 15 µM; active compounds read high.
NAD-dependent protein deacylase sirtuin-5, mitochondrial (Homo sapiens), sequence (Q9NXA8 whole entry, looked up): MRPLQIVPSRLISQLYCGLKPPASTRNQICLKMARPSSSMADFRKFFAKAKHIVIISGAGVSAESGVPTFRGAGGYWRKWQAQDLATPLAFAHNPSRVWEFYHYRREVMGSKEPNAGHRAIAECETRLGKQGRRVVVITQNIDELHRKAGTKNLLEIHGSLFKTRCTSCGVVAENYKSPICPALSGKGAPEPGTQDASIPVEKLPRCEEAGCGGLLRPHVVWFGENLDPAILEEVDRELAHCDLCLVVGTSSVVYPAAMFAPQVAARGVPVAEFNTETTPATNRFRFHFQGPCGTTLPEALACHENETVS
Regarding `C[C@@H]1CN([C@@H](C)CO)S(=O)(=O)c2ccc(C#CCN(C)C)cc2O[C@@H]1CN(C)C(=O)CC1CC1`, the inhibition was 1.11%.

`O=c1ccnc(Nc2ccc(Cl)cc2)[nH]1`: the inhibition was -3.58%.

As to `C[C@H](CO)N1C[C@H](C)[C@@H](CN(C)Cc2cccnc2)Oc2cc(C3=CCCC3)ccc2S1(=O)=O`, the inhibition was 0.149%.

With `Cc1c(C(=O)NCCN2CCOCC2)sc2nc(-c3ccc(F)cc3)cn12`, the inhibition is 26.8% (active).

Turning to `CC(=O)NCc1ccc(-c2csc(NC(=O)CCCc3nc4ccccc4c(=O)[nH]3)n2)cc1`, the inhibition was -2.85%.

In the case of `COc1ccc2c3c(n(C)c2c1)[C@@H](CO)NCC31CCN(CC2CCCC2)CC1`, the inhibition was -0.874%.

On to `CN(C)S(=O)(=O)c1ccc(C(=O)NCCN=C2NS(=O)(=O)c3ccccc32)cc1`, for which the inhibition was 15.2% (active).

As to `COc1ccc2c3c([nH]c2c1)[C@H](CO)N(Cc1nccs1)CC31CCN(Cc2ccncc2)CC1`, the inhibition is 1.68%.

Turning to `C[C@@H]1CN([C@H](C)CO)C(=O)c2cc(NS(=O)(=O)c3cccs3)ccc2O[C@@H](C)CCCCO[C@H]1CN(C)Cc1ccc(C(F)(F)F)cc1`, the inhibition is 13.1%.

Consider `CCCNC(=O)N1[C@H](CO)[C@@H](c2ccc(-c3ccc(C(=O)N(C)C)cc3)cc2)[C@@H]1C#N`, for which the inhibition is 5.61%.

With `C=C(C)COc1ccc(-c2nc(N)ncc2-c2ccccc2OC)c(O)c1`, the inhibition is -0.166%.

In the case of `CC(C)NC(=O)Nc1ccc2c(c1)C(=O)N([C@H](C)CO)C[C@H](C)[C@@H](CN(C)Cc1ccc(C(F)(F)F)cc1)OCCCC[C@@H](C)O2`, the inhibition is 0.221% and 2.28%.

For the compound `O=C(Nc1ccncc1)c1ccc(Cl)c([N+](=O)[O-])c1`, the inhibition is 31.2% (active).

Take `Cc1ccccc1S(=O)(=O)N[C@@H]1CC[C@H](CCn2cc(-c3ccc(F)cc3)nn2)O[C@@H]1CO`: the inhibition was -4.75%.

Regarding `COc1ccc2c3c(n(C)c2c1)[C@H](CO)N(C(C)=O)CC31CCN(Cc2cccnc2)CC1`, the inhibition is -0.634%.

Consider `Nc1[nH]c(C(=O)c2ccccc2)c(-c2ccc(Cl)cc2Cl)c1C(=O)c1ccccc1`, for which the inhibition was 1.08%.

Take `C[C@@H]1CCCCO[C@@H](CN(C)Cc2ccc(Cl)c(Cl)c2)[C@H](C)CN([C@@H](C)CO)C(=O)c2cc(NS(C)(=O)=O)ccc2O1`: the inhibition was 11.8%.

Take `CN(C)CC(=O)Nc1ccc2c(c1)[C@H]1C[C@H](CC(=O)NCc3ccccn3)O[C@@H](CO)[C@H]1O2`: the inhibition is -6.14%.

On to `COc1cc(C)c(CN2CCN(C(=O)CCC(=O)c3ccc(C)s3)CC2)cc1OC`, for which the inhibition is 19.2% (active).

For `CCC(=O)Nc1ccc2c(c1)C(=O)N(C)C[C@@H](OC)[C@H](C)CN(Cc1cccnc1)[C@@H](C)CO2`, the inhibition was -0.588%.

As to `CCS(=O)(=O)N1CC(=O)N2[C@H](CO)[C@@H](c3ccc(C#Cc4cccc(F)c4)cc3)[C@@H]2C1`, the inhibition is -0.525%.

`CCCC#Cc1ccc([C@H]2[C@H](CO)N3CCCCN(S(=O)(=O)CC)C[C@@H]23)cc1`: the inhibition was -5.72%.

Regarding `CCOC(=O)c1c(-c2ccccc2)oc2cc(Br)c(O)cc12`, the inhibition was 0.164%.

As to `C[C@@H]1CN([C@H](C)CO)C(=O)c2cc(NC(=O)NC3CCCCC3)ccc2O[C@@H](C)CCCCO[C@H]1CN(C)C(=O)Nc1ccccc1`, the inhibition was 3.67%.

Take `COCc1cc(N2CCN(C(=O)OC(C)(C)C)C[C@@H]2C)ccc1N1CCN(Cc2ccccc2)[C@H](C)C1`: the inhibition is -1.86%.

In the case of `CCCN1[C@H](C(=O)N[C@H](C)c2ccccc2)[C@@H](CO)[C@@H]2Cn3c(ccc(-c4ccccc4)c3=O)[C@@H]21`, the inhibition was -2.75%.

Take `CCNC(=O)C[C@H]1CC[C@@H]2[C@H](COC[C@H](O)CN2S(=O)(=O)c2ccc(Oc3ccccc3)cc2)O1`: the inhibition was -0.497%.

Consider `COCC(=O)N(C)C[C@@H]1Oc2cc(C#CCC(C)C)ccc2S(=O)(=O)N([C@@H](C)CO)C[C@@H]1C`, for which the inhibition is 15.3% (active).

With `COc1ccc(NC(=O)N2C[C@H](O)COC[C@H]3O[C@@H](CC(=O)NC4Cc5ccccc5C4)CC[C@@H]32)cc1`, the inhibition was -1.07%.

In the case of `COc1ccc2c3c([nH]c2c1)[C@H](CO)N(Cc1ccccc1)CC31CCN(C(=O)c2ccccn2)CC1`, the inhibition was -0.283%.

In the case of `N#Cc1c(C(F)(F)F)cc(-c2cccs2)nc1N1CCCCC1`, the inhibition is 5.73%.

Take `CC1CCN(C(=S)c2cccc(O)c2)CC1`: the inhibition is 0.61%.

As for `COCC#Cc1ccc2c(c1)O[C@H](CN(C)C(=O)CN(C)C)[C@@H](C)CN([C@H](C)CO)S2(=O)=O`, the inhibition was 1.54%.

Consider `CCC(=O)N1[C@@H]2CN(C(=O)Nc3ccc(Cl)cc3)c3ccccc3[C@@H]2[C@@H]1CO`, for which the inhibition was -1.71%.

For `COc1cccc(C#Cc2ccc3c(c2)[C@H]2[C@H](CCN2C(=O)CC2CC2)[C@H](CO)N3)c1`, the inhibition was 0.183%.

For `O=C(C[C@@H]1CC[C@H](NC(=O)Nc2ccc3c(c2)OCO3)[C@H](CO)O1)NCc1ccccc1`, the inhibition is -2.1%.

On to `OC[C@@H]1[C@H](c2ccc(Br)cc2)[C@@H]2CN(Cc3ccccn3)CCCCN12`, for which the inhibition is 3.43%.

Take `CC(=O)Nc1ccc2c3c(ccc([N+](=O)[O-])c13)CC2`: the inhibition is -1.7%.

Take `O=C(Nc1cc(Cl)cc(Cl)c1)N[C@@H]1CC[C@H](CCNS(=O)(=O)c2cccc(F)c2)O[C@H]1CO`: the inhibition is 2.03%.

In the case of `CCc1nnc(NC(=O)CCC(=O)N2CCN(c3cc(C)ccc3C)CC2)s1`, the inhibition was 18.5% (active).

`CN(C)C(=O)[C@@H]1[C@@H](CO)[C@@H]2Cn3c(ccc(-c4ccncc4)c3=O)[C@H]1N2C(=O)NC1CCCC1`: the inhibition was -68%.

In the case of `CC1CCN(C(=S)c2ccc(-c3ccc(Cl)cc3Cl)o2)CC1`, the inhibition is 17.1% (active).

For the compound `CC(C)CC#Cc1ccc2c(c1)O[C@@H](CN(C)C(=O)Nc1ccccc1F)[C@@H](C)CN([C@@H](C)CO)S2(=O)=O`, the inhibition is 18.7% (active).

For `CO[C@H]1CN(C)C(=O)c2cc(NC(=O)c3cnccn3)ccc2OC[C@@H](C)N(CC2CC2)C[C@@H]1C`, the inhibition is 0.994%.

As to `COCC(=O)N(C)C[C@@H]1Oc2cc(C#Cc3cccnc3)ccc2S(=O)(=O)N([C@H](C)CO)C[C@H]1C`, the inhibition was -3.01%.

Consider `COC(=O)c1ccc(CSc2nnc(N)s2)o1`, for which the inhibition was 16% (active).

As to `COCC(=O)N(C)C[C@H]1Oc2cc(C#C[C@@H](C)O)ccc2S(=O)(=O)N([C@H](C)CO)C[C@H]1C`, the inhibition is -5.34%.

Take `O=C(Cc1ccncc1)N[C@H]1CC[C@H](CCn2cc(-c3ccccc3F)nn2)O[C@@H]1CO`: the inhibition is 25.2% (active).

As to `CCOC(=O)C(C)Oc1cccc2c(=O)n(CC(=O)NCCc3ccc(OC)c(OC)c3)ccc12` (centres undefined), the inhibition is -3.89%.

`COCC(=O)N1CC(=O)N2[C@H](C1)[C@H](c1ccc(C#CC3CCCCC3)cc1)[C@@H]2CO`: the inhibition was -2.8%.

On to `C[C@@H]1CN([C@@H](C)CO)S(=O)(=O)c2ccc(/C=C/c3ccccc3)cc2O[C@H]1CN(C)Cc1ccccc1`, for which the inhibition is -1.92%.

For the compound `COc1ccc(S(=O)(=O)NCCc2c[nH]c3ccccc23)cc1OC`, the inhibition is 21.4% (active).

Regarding `C[C@H]1CCCCO[C@@H](CN(C)C(=O)c2ccccc2)[C@@H](C)CN([C@@H](C)CO)C(=O)c2cc(NS(=O)(=O)c3ccccc3)ccc2O1`, the inhibition was 0.494%.

On to `COc1ccccc1-c1nnc(NC(=O)c2ccc3ncsc3c2)o1`, for which the inhibition was 20.5% (active).

`C[C@@H]1CN([C@H](C)CO)C(=O)c2cccc(NS(=O)(=O)c3ccc(F)cc3)c2O[C@@H]1CN(C)S(=O)(=O)c1ccccc1`: the inhibition was 3.68%.

Consider `COC(OC)c1ccnc(SCc2ccccc2Cl)n1`, for which the inhibition is 65.6% (active).

With `Cc1cc(=O)[nH]c(N/N=C/c2ccc3c(c2)OCCO3)n1`, the inhibition is 2.57%.

As for `CCC(=O)N(C)C[C@H]1Oc2cc(C#CCC(C)C)ccc2S(=O)(=O)N([C@H](C)CO)C[C@H]1C`, the inhibition was 0.389%.

As to `CC=Cc1ccc2n(c1=O)C[C@H]1[C@H](CO)[C@@H](C(=O)N3CCCCC3)N(Cc3ccccn3)[C@@H]21` (mixture of isomers), the inhibition is 3.91%.

Turning to `COc1cccc(/C=C2\SC(=S)N(CCCC(=O)N3CCOCC3)C2=O)c1`, the inhibition was -0.302%.

With `NC(=O)c1ccc(Nc2ccc3c(c2)CCC3)c([N+](=O)[O-])c1`, the inhibition is 28.4% (active).

In the case of `CN1C(=O)c2cc(NC(=O)C3CCOCC3)ccc2OC[C@H]2O[C@@H](CC(=O)NCC3CCCCC3)CC[C@@H]21`, the inhibition is 12.7%.

Consider `Cc1cc(C)c2[nH]c(=O)c(CN(Cc3ccccc3)C(=S)NCCCN(C)C)cc2c1`, for which the inhibition is -6.33%.

Consider `CO[C@H]1CN(C)C(=O)c2ccc(NC(=O)c3cnccn3)cc2OC[C@H](C)N(C)C[C@@H]1C`, for which the inhibition was 0.983%.

The term inhibition denotes the drop in the measured response relative to a control, in per cent.
